From PubChem BioAssay AID1671190 (National Center for Advancing Translational Sciences (NCATS), 2021)
Out of some 580,000 compounds screened, about 6,100 (1.1%) were called active. Roughly 15% stayed inconclusive and do not appear here. The call rests on the fitted dose curve; in most records, active means well fitted inhibition curve with a large enough effect; inconclusive means small, poorly fitted or top-dose-only effect, or another doubt; inactive means no such curve, though single readings can be large or run the other way. The list comes from a sample in which actives are over-represented; it also holds similar structures and randomly drawn compounds. Where a call stands in place of a potency, no number is given.
Potency means the concentration at half of the fitted maximal effect.

The compounds below were run against Polyunsaturated fatty acid lipoxygenase ALOX12 (Homo sapiens) (UniProt P18054) (assay: Primary qHTS assay for inhibitors of human arachidonate 12S-lipoxygenase (ALOX12): Round 2). Settings: purified 12hLO, xylenol orange hydroperoxide absorbance; series mostly up to 108 µM.
Polyunsaturated fatty acid lipoxygenase ALOX12 (Homo sapiens), sequence (P18054 whole entry, looked up): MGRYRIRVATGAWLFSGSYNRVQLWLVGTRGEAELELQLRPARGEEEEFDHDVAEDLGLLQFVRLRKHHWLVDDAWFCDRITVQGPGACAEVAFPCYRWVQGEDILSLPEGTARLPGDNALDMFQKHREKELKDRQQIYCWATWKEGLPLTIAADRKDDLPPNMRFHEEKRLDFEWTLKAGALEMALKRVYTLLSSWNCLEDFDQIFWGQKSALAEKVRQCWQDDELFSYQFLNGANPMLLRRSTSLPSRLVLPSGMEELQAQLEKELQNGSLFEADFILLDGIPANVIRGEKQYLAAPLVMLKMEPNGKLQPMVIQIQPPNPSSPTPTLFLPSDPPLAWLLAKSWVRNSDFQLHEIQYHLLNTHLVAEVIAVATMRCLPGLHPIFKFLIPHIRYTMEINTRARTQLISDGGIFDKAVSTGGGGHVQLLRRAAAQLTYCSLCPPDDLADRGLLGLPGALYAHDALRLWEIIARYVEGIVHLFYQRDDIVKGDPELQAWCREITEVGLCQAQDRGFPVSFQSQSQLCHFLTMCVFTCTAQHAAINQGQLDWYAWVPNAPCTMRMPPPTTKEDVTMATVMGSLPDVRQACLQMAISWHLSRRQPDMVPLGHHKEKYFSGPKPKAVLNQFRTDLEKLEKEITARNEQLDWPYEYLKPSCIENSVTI
Procedure, shortened: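 Purified human 12hLO at 150 nM in 25 mM Hepes, 0.01% Triton X-100, pH 7.0, preincubated 15 min at room temperature with compound. Reaction started with 40 uM arachidonic acid, 30 min at room temperature. Hydroperoxide measured by Fe-xylenol orange, 573/405 nm absorbance ratio.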
With Nc1ccc(SCCN2C(=O)c3ccccc3C2=O)cc1 the Potency was “inactive”. In the case of COC(=O)c1ccc(CNC(=O)Cn2cc(C)c(=O)[nH]c2=O)cc1, the Potency is reported as “inactive”. With O=C(NC(=S)NC1CCCCC1)c1ccc(Cl)cc1 the Potency was 2.82 µM (active). With O=c1cc(-c2cccnc2)nc2n(Cc3cccc(F)c3)c3ccccc3n12 the Potency was “inactive”. Cc1ccc(N(CC(=O)Nc2cc(C)cc(C)c2)S(=O)(=O)c2cccc3nonc23)cc1 was tested, and the Potency was “inactive”. With CC/C(=C(/c1ccccc1)c1ccc(OCC[N+](C)(C)C)cc1)c1ccccc1 the Potency was 44.7 µM (active). With COCCNC(=O)COc1ccc2c(C)cc(=O)oc2c1 the Potency was “inactive”. For CC(C)Oc1ccc(-c2cc(C(=O)NCc3ccncc3)c3ccccc3n2)cc1, the Potency was “inactive”. For O=C(Nc1ccc(F)c(F)c1)c1nc2ccccc2nc1N1CCOCC1, the Potency was “inactive”. CC(CCc1ccccc1)NC(=O)C1CC=CCC1 (configuration not stated) was tested, and the Potency was “inactive”. With Cc1ccc(CSc2nc(-c3ccccc3)c(C#N)c(=O)[nH]2)cc1 the Potency was 39.8 µM (active). With CCn1cc(C#N)c(=O)n(Cc2noc(-c3ccc(Cl)cc3)n2)c1=O the Potency was “inactive”. In the case of CC(C)c1ccc(S(=O)(=O)N2CCN(C(=O)c3ccc(N4CCCC4)c([N+](=O)[O-])c3)CC2)cc1, the Potency is reported as “inactive”. Cc1ccc(C2C=C(c3ccc(Cl)cc3)Nc3nc(NC(=O)CCC(=O)O)nn32)cc1 (configuration not stated) was tested, and the Potency was “inactive”. In the case of CC(=O)NC(C(=O)NC(C)c1cccc(Cl)c1)C(C)C (configuration not stated), the Potency is reported as “inactive”. In the case of CCN(CC)CCNc1ncnc2c1cnn2-c1cc(Cl)ccc1C, the Potency is reported as “inactive”. For CCCC1CCC(c2ccc(-c3ccc(CC)cn3)cc2F)CC1 (configuration not stated), the Potency was “inactive”. With CCN(CC)C(=O)C1=C(C)N=C2SC=C(CC(=O)NCc3ccco3)N2C1c1ccccc1F (configuration not stated) the Potency was “inactive”. With C/C=C/C=C/C(=O)NCc1cccs1 the Potency was “inactive”. With Cc1noc(/C=C/c2ccco2)c1S(=O)(=O)N1CCC(C(=O)Nc2ccc(Cl)cn2)CC1 the Potency was “inactive”. With CCOC(=O)COc1ccc2c(=O)c(-c3ccc(OC)c(OC)c3)c(C)oc2c1 the Potency was “inactive”. With O=C(CCC1CCN(S(=O)(=O)c2ccccc2)CC1)NCCc1ccccc1 the Potency was “inactive”. COc1ccc(S(=O)(=O)Nc2nc3ccccc3nc2Nc2cccc(C)c2)cc1 was tested, and the Potency was “inactive”. In the case of Cc1nn(-c2ccccc2)c2[nH]c(C(F)(F)F)cc(=O)c12, the Potency is reported as “inactive”. With O=C(CSc1nc(-c2ccc(F)cc2)cs1)NC1CCCCC1 the Potency was “inactive”. CC1CC(C)(C)NC(=S)N1CCC(=O)N1CCN(Cc2ccccc2)CC1 (configuration not stated) was tested, and the Potency was “inactive”. CC1=C[C@@H](CN(C)CCc2ccccn2)[C@H](C(C)C)C[C@H]1Cc1nnc(-c2ccccc2F)o1 was tested, and the Potency was “inactive”. O=C(/C=C/c1ccccc1O)c1ccc(Cl)cc1Cl was tested, and the Potency was 39.8 µM (active). COc1ccc(C)cc1Nc1nc(C)nc2c1oc1ccccc12 was tested, and the Potency was 35.5 µM (active). CCOC(=O)c1ccc(Nc2c(C(=O)OCC)cnc3ccc(OCC)cc23)cc1 was tested, and the Potency was “inactive”. In the case of Cn1c(-c2sccc2OCc2cccc(C(F)(F)F)c2)n[nH]c1=S, the Potency is reported as 28.2 µM (active). With CCN(CC)S(=O)(=O)c1ccc(NC(=O)CC2c3ccccc3C=CN2C(C)=O)cc1 (configuration not stated) the Potency was “inactive”. In the case of CC1(C)Cc2ccccc2-c2nnc(-c3cccc(O)c3)n21, the Potency is reported as “inactive”. CCc1nn2c(=O)cc(CNc3cccc(C(=O)NC4CC4)c3)nc2s1 was tested, and the Potency was 10 µM (active). CCc1nnsc1C(=O)N(C)Cc1c(F)cccc1Cl was tested, and the Potency was “inactive”. In the case of CCOC(=O)c1c(C)c(CCC(=O)NCCN2CCOCC2)c(C)n1C, the Potency is reported as “inactive”. For CCOC(CNC(=O)c1ccc2c(c1)ncn2-c1cccc(C)c1)OCC, the Potency was “inactive”. In the case of CC(NC(=O)CSc1ccc(F)c(F)c1)c1nc2ccccc2[nH]1 (configuration not stated), the Potency is reported as “inactive”. With Cc1cc2oc(C(=O)NCc3ccc4c(c3)OCO4)cc(=O)c2cc1C the Potency was “inactive”. CCN(CC(=O)NC(C)C)C(=O)Cn1c(=O)c2c(ncn2CC(C)C)n(Cc2ccccc2)c1=O was tested, and the Potency was “inactive”. For COc1ccccc1N1CCN(C(=O)C2CCN(S(=O)(=O)c3c(C)noc3/C=C/c3ccc(C)cc3)CC2)CC1, the Potency was “inactive”. CC(NS(=O)(=O)c1ccc(F)cc1Cl)C(=O)N1CCCC1 (configuration not stated) was tested, and the Potency was “inactive”. With O=C(O)/C=C/c1ccc(Cl)cc1Cl the Potency was “inactive”. CCC(CO)Oc1cc(NC(=O)c2ccc(Cl)cc2)c2ncn(C(C)C)c2c1 (configuration not stated) was tested, and the Potency was 3.16 µM (active). CCN(C1CCCCC1)S(=O)(=O)c1ccc(C(=O)Nc2ccc(Cl)c3ncsc23)cc1 was tested, and the Potency was “inactive”. CCN1CN(Cc2ccccc2)CNC1=S was tested, and the Potency was “inactive”. For FC(F)(F)c1ccccc1-c1nc(-n2ccnc2)c2ccccc2n1, the Potency was 15.8 µM (active). With Cc1ccc2[nH]cc(C(C(=O)O)N3CCN(c4ccccc4)CC3)c2c1 (configuration not stated) the Potency was “inactive”. For COc1cc(C2/C(=C(\O)c3ccc4c(c3)CC(C)O4)C(=O)C(=O)N2c2nnc(C)s2)cc(OC)c1OC (configuration not stated), the Potency was “inactive”. For Cc1nc(NC2CCCCC2)sc1C(=O)Nc1ccccc1, the Potency was “inactive”. In the case of CC(=O)N1CCc2nc(C3CC3)nc(-c3ccc(Cl)cc3)c2C1, the Potency is reported as “inactive”. For CCOC(=O)c1nc2ccccc2nc1NCc1ccc(C)cc1, the Potency was “inactive”. With Cc1c(Cl)cccc1NC(=S)NCCSc1ccc(Cl)cc1 the Potency was “inactive”. With CCCCN1CC(C(=O)Nc2ccc(C(=O)Nc3ccccc3F)cc2)CC1=O (configuration not stated) the Potency was “inactive”. O=C(c1ccco1)N1CCC2(CC1)CC(N(Cc1ccccc1)C1CC1)CCO2 (configuration not stated) was tested, and the Potency was “inactive”. In the case of CCOc1ccc(CNC(=O)c2cc(-c3ccc(Cl)s3)nc3ccccc23)cc1, the Potency is reported as “inactive”. CCOC(=O)CN1C(=O)C(O)(CC(=O)c2cccnc2)c2ccccc21 (configuration not stated) was tested, and the Potency was “inactive”. In the case of O=C(Nc1nc(-c2ccncc2)cs1)C1COc2ccccc2O1 (configuration not stated), the Potency is reported as 14.1 µM (active). Fc1ccc(N/N=C/c2cccc(/C=N/Nc3ccc(F)cc3F)c2)c(F)c1 was tested, and the Potency was “inactive”. With Clc1ccc(Cn2ncc3c(NCc4cccnc4)ncnc32)cc1 the Potency was “inactive”. With CC(C)NC(=O)NC(=O)Cn1cnc2c1c(=O)n(C)c(=O)n2C the Potency was “inactive”. For O=C(NCc1ccc(Cl)cc1)c1cc(-c2ccc[nH]2)n[nH]1, the Potency was 31.6 µM (active). In the case of C[C@H](NC(=O)Cc1n[nH]c(=O)c2ccccc12)C(=O)N1CCN(c2ccccc2)CC1, the Potency is reported as “inactive”. With C(=NCc1ccccc1)c1cn(-c2ccccc2)nc1-c1cccs1 the Potency was 50.1 µM (active). In the case of O=C(O)/C=C/c1ccccc1Cl, the Potency is reported as “inactive”. For CCS(=O)(=O)NCC1(COc2ccc(C(F)(F)F)cn2)C[C@@H](O)[C@@H](O)C1 (some centres not stated), the Potency was 12.6 µM (active). With O=C(Nc1cc(F)ccc1F)c1cc(C2CC2)nn1-c1ccccc1 the Potency was “inactive”.
